Screens: PubChem, National Center for Advancing Translational Sciences (NCATS)
Compounds with a hit are over-represented: about 0.47% of the library has one in this group of screens.
AT treatment: potential ataxia-telangiectasia treatments restoring KAP-1 phosphorylation; F2112 A-T fibroblasts, KAP-1 phosphorylation AlphaLISA; neocarzinostatin DNA damage 30 min before lysis; Potency, µM (series often up to 57.5 µM), for the others: at the top dose activation, most hits filed as activators; hit rate 0.19% among 320,000; also: potency is read from the fitted curve at half-maximal effect; % of control where 0% means no effect; nearly all actives have a fitted effect of over 45% in size
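ATM-like activity read as KAP-1 phosphorylation via AlphaLISA donor/acceptor antibody pairs after lysis and 6 hr at 25C. Cells were ATM-null patient fibroblasts (F2112, hTERT), dosed 60 min, then exposed to the DSB inducer NCS for 30 min.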
Mm-Cpn inhibitor: M. maripaludis TRiC chaperonin inhibition; purified Mm-Cpn ATPase, ADP Transcreener TR-FRET; Potency, µM (top dose mostly 76.9 µM), inactives show top-dose activity, negative = inhibition, actives largely listed as inhibitors; AID 504842; hit rate 0.031% among 330,000; also: potency is read from the fitted curve at half-maximal effect; % is scaled to controls: 0 for no effect and ±100 for the full control effect; nearly all actives have a fitted effect of over 80% in size
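Purified archaeal chaperonin (25 nM final) was preincubated with compound for 10 min at 37°C, then ATP (10 uM final) was added for 30 min at 37°C in Tris pH 7.4/KCl/MgCl2/DTT buffer. ADP was quantified by HTRF Transcreener TR-FRET.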
Anesthetic bind: binds horse apoferritin like a general anesthetic; P02791; apoferritin/1-aminoanthracene competitive binding, fluorescence; Potency, µM (highest dose often 77.5 µM), for the others: top-dose activity change, negative = displacement, hits mostly inhibitors; hit rate 0.074% among 350,000; AID 485281; also: potency is read from the fitted curve at half-maximal effect; % is scaled to controls: 0 for no effect and ±100 for the full control effect; nearly all actives have a fitted effect of over 20% in size
Target sequence (P02791 2-175 limits assumed): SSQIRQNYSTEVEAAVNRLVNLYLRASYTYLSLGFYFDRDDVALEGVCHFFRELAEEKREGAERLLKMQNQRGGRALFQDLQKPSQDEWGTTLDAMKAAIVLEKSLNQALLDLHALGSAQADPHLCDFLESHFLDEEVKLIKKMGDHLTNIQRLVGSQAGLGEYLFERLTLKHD
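10 uM apoferritin + 50% sat. 1-AMA, PBS; cpd 10 min RT; Ex380/Em535 endpoint; normalized to free probe vs complex; 4-param Hill fit; propofol titration as pos. ctrl.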
CCT chaperon mod: modulators of cytosolic chaperonin (CCT/TRiC) activity; purified chaperonin ATPase assay, HTRF ADP detection, 30 min; activity change, % (test concentration not listed), hits read low; hit rate 0.3% among 360,000; AID 651819; in the data active = activity change below about -30%; also: % is scaled to controls: 0 for no effect and ±100 for the full control effect
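First, chaperonin was dispensed at 40 nM or 20 nM final depending on batch activity. Next, compounds were pinned at 76 uM and ATP added at 10 uM. After 30 min at 37 °C, ADP detection reagents ran 30 min at ambient temperature.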
* = called active by the depositor; ? = inconclusive; . = no result given; [ ] = dose if it differs, or a comment. Unless noted, calls follow the shape of the dose curve; as a rule, active = well fitted curve in the direction sought with a large enough effect; inconclusive = small, poorly fitted or top-dose-only effect, or another doubt; inactive = no such curve, though single readings can be large; an effect the other way counts as inactive or inconclusive.

SMILES	AT treatment	Mm-Cpn inhibitor	Anesthetic bind	CCT chaperon mod
Cc1ccc(N2C(=O)NC3(CCCCC3)C2=O)cc1	7%	-1%	-11%	-10
CC(C)n1c2ccccc2c2nc3ccccc3nc21	35µM*	-2%	4%	3
O=C(CSc1nc2ccccc2s1)CSc1nc2ccccc2s1	6%	-8%	-10%	-1
O=C(COc1ccccc1[N+](=O)[O-])Nc1cc(Cl)ccc1C(=O)O	2%	45µM*	-14%	-1
Cc1ccc(N2CC(C(=O)N3CCC4(CC3)CC(=O)c3ccccc3O4)CC2=O)cc1 (stereo unspecified)	-8%	-1%	.	0
C/C(=N\NC(=O)CCCC(=O)O)c1c(-c2ccccc2)c2cc(Cl)ccc2[nH]c1=O	3.5µM*	-1%	36%	-1
COc1ccc(C(=O)Nc2ccnn2C2CCN(Cc3cnn(C)c3)CC2)cc1	8%	3%	3%	0
Fc1ccc(/C=N/NC(=S)Nc2ccc(Cl)cc2Cl)cc1	7.1µM*	4%	-2%	2
O=C(O)CCCNC(=O)Cc1ccccc1	?	3%	-3%	-91*
CN(CC(=O)Nc1ccc(Cl)c(C(F)(F)F)c1)C(=O)c1ccc2c(c1)OCCO2	10%	1%	.	-81*
COc1ccc(N2CC(C(=O)N3CCC4(CC3)CC(=O)c3ccccc3O4)CC2=O)cc1 (stereo unspecified)	4%	2%	.	-56*
Cn1ncc(Oc2ccc([N+](=O)[O-])cc2)c(Cl)c1=O	40µM*	2%	-4%	-2
Cc1ccc(S(=O)(=O)NCC(=O)NCc2cc(=O)n(C)c(=O)n2C)cc1C	-5%	-16%	-5%	-79*
CCn1cc(/C=C(\NC(=O)c2ccc(OC)c(OC)c2)C(=O)NCCCN2CCOCC2)c2ccccc21	-9%	-1%	-14%	-81*
Cn1c(=O)c(=O)n(C)c2cc(NS(=O)(=O)c3ccc(Br)cc3)c(Cl)cc21	.	.	-9%	.
O=C(Cn1cnc2ccccc2c1=O)Nc1ccc2c(c1)OCCO2	4%	-1%	-8%	-3
C(=C\c1ccccc1)/CN1CCN(C(c2ccccc2)c2ccccc2)CC1	12%	?	-3%	-1
COc1ccc2[nH]c3c(c2c1)CCNC3(C)CCc1ccc(Cl)nc1 (stereo unspecified)	2%	-2%	-8%	-31*
COc1ccc(OCc2nnc3n2N=C(c2ccc(OC)cc2)CS3)cc1	13%	2%	8.9µM*	-1
CCOc1ccc(NC(=O)NCCc2c(C)nn(C)c2C)cc1	.	.	26%	.
O=C(Cn1c(=O)nc(-c2ccccc2)c2ccccc21)Nc1ccc(Cl)c(C(F)(F)F)c1	.	.	-1%	.
O=C(Cn1cc(S(=O)(=O)Cc2cccc(Cl)c2)c2ccccc21)NCCc1ccccc1	.	.	-11%	.
Cc1ccc(S(=O)(=O)NCC(=O)NCc2cc(=O)n(C)c(=O)n2C)cc1	2%	-1%	1%	2
Cc1cc(C)cc(NS(=O)(=O)c2ccc3oc(=O)ccc3c2)c1	.	2%	-16%	-31*
FC(F)Oc1ccc(-n2cc(-c3ccccc3)[n+]3c2CCCCC3)cc1	14µM*	1%	-1%	-1
SMILES	AT treatment	Mm-Cpn inhibitor	Anesthetic bind	CCT chaperon mod
COc1ccc(-c2csc(-n3ncc(C(=O)O)c3C(F)(F)F)n2)cc1	40µM*	-3%	2%	2
O=C(Nc1cnn(Cc2ccccc2)c1)NC12CC3CC(CC(C3)C1)C2	-2%	4%	16µM*	0
CCOC(=O)N1C(=O)[C@@](c2ccc(Cl)cc2)(C(C)C)N1C(=O)OCC	20µM*	0%	0%	2
Cc1ccc(NC(=O)CSCc2c(C)noc2C)cc1C	?	1%	?	-44*
N#Cc1cc([N+](=O)[O-])ccc1NC(=O)COC(=O)CCC1CCCCC1	6%	-1%	32µM*	.
CCOc1ccc(/C=C/c2nc(C#N)c(NCCCOC)o2)cc1	9%	-2%	43%	-3
CSc1ccc(/C=N/N(C)S(=O)(=O)c2ccc(C)cc2)cc1	21%	0%	48%	1
NC(=O)c1c(NC(=O)CSc2nnc(-c3ccco3)n2-c2ccccc2)sc2c1CCC2	7%	-15%	22µM*	-2
CCCN1C(=O)c2ccccc2NC1c1ccc(OC)cc1O (stereo unspecified)	9%	1%	31%	-86*
Cc1ccccc1Oc1nc2c(c(=O)n(C)c(=O)n2C)n1Cc1ccc(Br)cc1	.	.	5%	.
O=c1nc(N/N=C/c2c[nH]c3ccccc23)cn[nH]1	0%	3%	-12%	-3
COc1ccc(Br)cc1CNC(=O)CN1C(=O)CSc2ccc(S(=O)(=O)N3CCOCC3)cc21	.	.	-1%	.
COc1ccc(-c2nc(NC(=O)CSCCO)sc2C)cc1	0%	-2%	-11%	-56*
O=C1/C(=C/c2cccc([N+](=O)[O-])c2)CCc2ccccc21	21%	-2%	-17%	0
Cc1cccc(S(=O)(=O)c2c(N)n(Cc3ccco3)c3nc4ccccc4nc23)c1	20%	-1%	51%	-4
Cc1cccc(NC(=S)NC(=O)C2CC2)c1	3%	1%	22µM*	.
COc1ccc(Cl)cc1NC(=O)N1CCN(S(=O)(=O)c2ccc3c(ccn3C)c2)CC1	.	.	7%	.
Cc1cc(NC(=O)CS(=O)(=O)c2ccc(Cl)cc2)no1	-1%	3%	-1%	-87*
O=C(N/N=C/c1coc2ccccc2c1=O)c1cc(Br)c(O)c(Br)c1	8%	0%	-16%	2
CCn1c(CNC(=O)c2ccc(OC)cc2)nnc1SCC(=O)c1ccccc1	26%	-1%	1%	-45*
O=C(COC(=O)c1ccccc1NCCO)NCCc1ccccc1	6%	-2%	.	2
Cc1cccc(-n2c(O)c(/C=N/NC(=O)c3ccccc3Cl)c3ccccc3c2=O)n1	-8%	-2%	157%	-46*
Cc1noc(C)c1C(=O)Nc1ccccc1N1CCOCC1	4%	-1%	.	-30*
CC1Cc2ccccc2N1Cc1nc2cc(C(F)(F)F)ccc2c(=O)[nH]1 (stereo unspecified)	1%	-2%	?	2
O=C(CSc1nnc(SCc2cccc3ccccc23)s1)Nc1ccc(C(=O)O)cc1	1%	1%	-11%	-1
NNC(=O)c1[nH]c2ccc(Cl)cc2c1-c1ccccc1	-11%	-5%	-14%	1
O=c1c2oc3nc4c(cc3c2ncn1CCCc1ccccc1)CCCC4	2%	1%	-10%	-32*
Cc1nnc(Sc2cc(NCCCO)c([N+](=O)[O-])c3nonc23)s1	-17%	-1%	-20%	-1
CC(O)(C#CCN1CCCCC1)c1ccccc1 (stereo unspecified)	5%	0%	-4%	-1
